According to the supplement of paper PMC10849652:
Targets with a hit are over-represented here; the source holds about 8,800 in all. About 0.5% of all pairs of compound and target were hits.

Key:
Test in all cases: log2 fold change, soluble protein after heating vs DMSO (PISA); higher = thermal stabilisation; K562 lysate, 10 uM; active = over 0.2 and 3.5 SD of the protein, either way, in both replicates (recomputed)
[1] = compound: C=CC(=O)N1CCC[C@@H](n2nc(-c3ccc(Oc4ccccc4)cc3)c3c(N)ncnc32)C1 [ibrutinib]
In short: (§1)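 Log-two fold change in thermal stability relative to solvent controls is reported from duplicates. For each sample, crude K562 extract from dounce-homogenised pellets in PBS pH 7.4 with 1 mM MgCl2, at 1 mg/mL protein, was treated with 10 μM compound for 30 min. Aliquots heated for 3 min across 48°C-58°C were pooled, brought to 0.5% NP-40 at 4°C and cleared at 21,000xg for 90 min. The supernatant was quantified by TMTpro 16plex LC-MS/MS with channel sums equalised.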

[2] = compound: CC(=O)c1cnc2ccc(-c3cc(Cl)c(O)c(Cl)c3)nc2c1N[C@H]1CC[C@H](CN(C)C)CC1
In short: as §1

[3] = compound: CC(C)(C)Cn1c(N)nc2ccc(-c3[nH]c(C(C)(C)C)nc3-c3ccc(F)cc3)nc21 [ralimetinib]
In short: as §1

[4] = compound: CC(C)(O)CC(=O)NCCn1ccc2ncnc(Nc3ccc(Oc4cccc(C(F)(F)F)c4)c(Cl)c3)c21
In short: as §1

[5] = compound: CC(C)C1=C2N=C(C=C(N2N=C1)NCC3=CC=CC=C3)NCCCCCCN
In short: as §1

[6] = compound: CC1=C(C(CC(=O)N1)C2=CC=C(C=C2)C(F)(F)F)C(=O)NC3=C(C=C4C(=C3)C=NN4)F
In short: as §1

[7] = compound: CC1=C(C2=C(C=C1)C(=O)C3=CC=CC=C3N2CCCN)C
In short: as §1

[8] = compound: CC1=C(C=C(C=C1)NC(=O)C2=CC(=CC=C2)C(C)(C)C#N)NC3=CC4=C(C=C3)N=CN(C4=O)C
In short: as §1

[9] = compound: CC1=C(C=C(C=C1)NC(=O)C2=CC(=CC=C2)N(C)C)NC(=O)C3=CC=C(C=C3)O
In short: as §1

[10] = compound: CC1=CC=C(C=C1)SC2=C3C=C(SC3=CN=C2)C(=O)N
In short: as §1

[11] = compound: CCCS(=O)(=O)Nc1ccc(F)c(C(=O)c2c[nH]c3ncc(-c4ccc(Cl)cc4)cc23)c1F [vemurafenib]
In short: as §1

[12] = compound: CCCS(=O)(=O)Nc1ccc(F)c(C(=O)c2c[nH]c3ncc(Cl)cc23)c1F
In short: as §1

[13] = compound: CCN(CCCOc1ccc2c(Nc3cc(CC(=O)Nc4cccc(F)c4)[nH]n3)ncnc2c1)CCOP(=O)(O)O [barasertib]
In short: as §1

[14] = compound: CC[C@@H]1C(=O)N(C)c2cnc(Nc3ccc(C(=O)NC4CCN(C)CC4)cc3OC)nc2N1C1CCCC1
In short: as §1

[15] = compound: CC[C@@H]1C(=O)N(C)c2cnc(Nc3ccc(C(=O)N[C@H]4CC[C@H](N5CCN(CC6CC6)CC5)CC4)cc3OC)nc2N1C(C)C [volasertib]
In short: as §1

[16] = compound: CCn1c(C(=O)N(C2CC2)C2CC2)cc2c3c(ncn3C)c(Nc3cc(C)n(C)n3)nc21
In short: as §1

[17] = compound: CCn1cc(-c2ccnc3[nH]c(-c4cccc(CN(C)C)c4)cc23)c(-c2ccc(NC(=O)N(C)C)cc2)n1
In short: as §1

[18] = compound: CN1CCC(CNc2ccc3ncc(-c4cccc(OC(F)(F)F)c4)n3n2)CC1
In short: as §1

[19] = compound: CN1CCN(CCOc2cc(OC3CCOCC3)c3c(Nc4c(Cl)ccc5c4OCO5)ncnc3c2)CC1 [saracatinib]
In short: as §1

[20] = compound: CN1CCN(c2nc(C3=C(c4c[nH]c5ccccc45)C(=O)NC3=O)c3ccccc3n2)CC1 [sotrastaurin]
In short: as §1

Measured: log2 fold change

TBL3 (UniProt Q12788)
Sequence of UniProt Q12788 (Q12788 whole entry, looked up): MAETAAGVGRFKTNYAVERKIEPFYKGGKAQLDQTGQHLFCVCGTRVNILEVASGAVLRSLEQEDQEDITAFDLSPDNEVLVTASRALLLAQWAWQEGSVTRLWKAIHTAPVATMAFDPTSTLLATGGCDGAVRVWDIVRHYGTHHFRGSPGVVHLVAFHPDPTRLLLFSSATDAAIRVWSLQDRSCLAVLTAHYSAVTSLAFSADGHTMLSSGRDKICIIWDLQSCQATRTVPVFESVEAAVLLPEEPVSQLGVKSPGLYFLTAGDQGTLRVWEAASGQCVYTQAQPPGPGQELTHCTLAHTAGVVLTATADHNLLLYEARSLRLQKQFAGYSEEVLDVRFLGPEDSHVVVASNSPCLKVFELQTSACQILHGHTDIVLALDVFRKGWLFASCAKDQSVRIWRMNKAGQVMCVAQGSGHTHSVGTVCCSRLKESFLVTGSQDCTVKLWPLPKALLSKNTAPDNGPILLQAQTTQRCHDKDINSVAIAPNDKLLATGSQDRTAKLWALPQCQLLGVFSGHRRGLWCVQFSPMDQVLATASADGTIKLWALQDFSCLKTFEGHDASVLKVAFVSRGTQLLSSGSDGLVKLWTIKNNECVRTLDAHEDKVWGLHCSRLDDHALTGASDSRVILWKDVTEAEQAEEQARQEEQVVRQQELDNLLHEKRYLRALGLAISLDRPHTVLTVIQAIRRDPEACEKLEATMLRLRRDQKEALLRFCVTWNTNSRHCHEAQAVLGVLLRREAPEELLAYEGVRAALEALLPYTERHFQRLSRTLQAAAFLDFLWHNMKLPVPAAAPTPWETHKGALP
inactive: [1] -0.006 | [2] -0.016 | [3] 0.027 | [4] 0.001 | [5] 0.026 | [6] 0.013 | [7] -0.017 | [8] 0.027 | [9] 0.046 | [10] 0.008 | [11] 0.02 | [12] 0.003 | [13] 0.042 | [14] -0.018 | [15] -0.006 | [16] 0.004 | [17] -0.005 | [18] -0.012 | [19] 0.026 | [20] 0.009

TOPBP1 (UniProt Q92547)
Sequence of UniProt Q92547 (Q92547 whole entry, looked up): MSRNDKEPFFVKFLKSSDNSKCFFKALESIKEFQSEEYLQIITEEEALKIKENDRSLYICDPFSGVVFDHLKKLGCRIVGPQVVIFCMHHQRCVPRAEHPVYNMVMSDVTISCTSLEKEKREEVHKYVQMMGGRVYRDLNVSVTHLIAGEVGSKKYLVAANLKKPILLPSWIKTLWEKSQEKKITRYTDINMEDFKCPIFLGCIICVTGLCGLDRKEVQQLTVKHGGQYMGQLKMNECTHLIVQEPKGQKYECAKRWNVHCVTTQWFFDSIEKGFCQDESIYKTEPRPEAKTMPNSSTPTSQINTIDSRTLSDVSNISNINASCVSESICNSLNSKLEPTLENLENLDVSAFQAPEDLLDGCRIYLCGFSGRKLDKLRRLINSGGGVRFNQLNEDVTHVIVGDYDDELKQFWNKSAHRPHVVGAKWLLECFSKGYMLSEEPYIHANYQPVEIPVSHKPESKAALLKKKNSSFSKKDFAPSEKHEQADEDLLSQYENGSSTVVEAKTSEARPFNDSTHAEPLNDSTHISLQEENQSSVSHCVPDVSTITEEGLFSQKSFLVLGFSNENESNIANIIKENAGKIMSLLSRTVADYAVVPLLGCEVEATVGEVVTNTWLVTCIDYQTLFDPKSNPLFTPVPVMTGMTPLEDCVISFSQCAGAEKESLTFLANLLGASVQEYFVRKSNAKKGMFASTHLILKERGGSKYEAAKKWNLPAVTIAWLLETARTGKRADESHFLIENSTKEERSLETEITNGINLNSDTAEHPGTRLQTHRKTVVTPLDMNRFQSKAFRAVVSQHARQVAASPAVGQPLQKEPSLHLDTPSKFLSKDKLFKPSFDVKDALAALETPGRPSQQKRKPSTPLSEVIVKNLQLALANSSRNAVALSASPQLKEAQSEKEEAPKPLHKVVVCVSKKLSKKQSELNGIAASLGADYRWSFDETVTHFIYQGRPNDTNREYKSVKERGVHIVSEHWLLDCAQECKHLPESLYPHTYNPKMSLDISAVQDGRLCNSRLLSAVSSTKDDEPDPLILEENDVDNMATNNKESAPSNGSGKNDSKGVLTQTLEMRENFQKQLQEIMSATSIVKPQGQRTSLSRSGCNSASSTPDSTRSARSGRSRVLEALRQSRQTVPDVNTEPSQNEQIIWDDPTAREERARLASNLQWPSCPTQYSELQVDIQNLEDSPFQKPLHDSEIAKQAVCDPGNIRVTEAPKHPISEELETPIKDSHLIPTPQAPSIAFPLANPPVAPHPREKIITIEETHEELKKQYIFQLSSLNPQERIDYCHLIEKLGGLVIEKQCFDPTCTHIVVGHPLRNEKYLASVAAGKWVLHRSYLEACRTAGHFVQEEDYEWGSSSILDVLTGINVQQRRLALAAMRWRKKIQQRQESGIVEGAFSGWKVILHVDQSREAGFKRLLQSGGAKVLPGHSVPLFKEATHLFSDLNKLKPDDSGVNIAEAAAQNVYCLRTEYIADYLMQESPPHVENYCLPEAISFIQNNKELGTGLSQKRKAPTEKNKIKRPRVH
inactive: [1] 0.012 | [2] 0.003 | [3] 0.011 | [4] 0.011 | [5] 0.006 | [6] -0.02 | [7] -0.01 | [8] -0.035 | [9] 0.041 | [10] 0.055 | [11] 0.024 | [12] -0.08 | [13] 0.018 | [14] 0.012 | [15] -0.079 | [16] -0.029 | [18] -0.071 | [19] -0.003 | [20] 0.02
active: [17] 0.305

TUBB6 (UniProt Q9BUF5)
Sequence of UniProt Q9BUF5 (Q9BUF5 whole entry, looked up): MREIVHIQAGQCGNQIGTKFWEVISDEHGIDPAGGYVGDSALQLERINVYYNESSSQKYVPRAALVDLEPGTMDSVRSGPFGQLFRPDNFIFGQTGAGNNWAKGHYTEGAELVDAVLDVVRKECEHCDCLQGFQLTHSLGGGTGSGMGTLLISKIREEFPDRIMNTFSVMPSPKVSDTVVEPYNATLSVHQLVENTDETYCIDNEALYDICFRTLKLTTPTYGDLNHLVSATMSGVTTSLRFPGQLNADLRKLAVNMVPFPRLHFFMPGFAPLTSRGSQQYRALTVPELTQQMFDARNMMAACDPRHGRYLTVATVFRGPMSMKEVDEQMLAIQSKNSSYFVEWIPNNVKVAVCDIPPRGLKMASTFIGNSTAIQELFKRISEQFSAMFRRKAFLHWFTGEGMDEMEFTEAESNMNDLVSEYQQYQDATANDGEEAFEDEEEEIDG
inactive: [1] -0.005 | [2] 0.012 | [3] 0.023 | [4] -0.038 | [5] 0.027 | [6] 0.012 | [7] 0.025 | [8] -0.024 | [9] -0.009 | [10] 0.025 | [11] 0.007 | [12] 0.002 | [13] -0.015 | [14] 0.003 | [15] -0.068 | [16] -0.007 | [17] -0.019 | [18] 0.014 | [19] 0.032 | [20] -0.024

TMPO (UniProt P42167)
Sequence of UniProt P42167 (P42167 whole entry, looked up): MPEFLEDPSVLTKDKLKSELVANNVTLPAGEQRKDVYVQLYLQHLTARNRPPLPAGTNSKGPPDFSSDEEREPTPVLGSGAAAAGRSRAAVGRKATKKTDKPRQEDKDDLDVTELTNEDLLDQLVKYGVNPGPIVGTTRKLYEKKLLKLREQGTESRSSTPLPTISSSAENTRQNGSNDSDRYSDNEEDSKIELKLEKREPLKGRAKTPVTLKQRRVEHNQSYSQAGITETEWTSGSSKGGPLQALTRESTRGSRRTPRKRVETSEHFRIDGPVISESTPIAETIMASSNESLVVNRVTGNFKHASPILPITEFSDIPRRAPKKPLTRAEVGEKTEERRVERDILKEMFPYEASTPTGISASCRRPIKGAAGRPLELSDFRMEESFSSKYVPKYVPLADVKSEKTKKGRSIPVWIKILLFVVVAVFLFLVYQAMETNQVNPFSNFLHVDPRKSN
inactive: [1] -0.003 | [2] 0.009 | [3] 0.018 | [4] -0.001 | [5] -0.044 | [6] 0.006 | [7] 0.005 | [8] -0.043 | [9] -0.006 | [10] -0.064 | [11] 0.063 | [12] 0.008 | [13] 0.003 | [14] -0.01 | [15] 0.013 | [16] 0.022 | [17] 0.033 | [18] -0.033 | [19] 0.014 | [20] -0.014

TTC4 (UniProt O95801)
Sequence of UniProt O95801 (O95801 whole entry, looked up): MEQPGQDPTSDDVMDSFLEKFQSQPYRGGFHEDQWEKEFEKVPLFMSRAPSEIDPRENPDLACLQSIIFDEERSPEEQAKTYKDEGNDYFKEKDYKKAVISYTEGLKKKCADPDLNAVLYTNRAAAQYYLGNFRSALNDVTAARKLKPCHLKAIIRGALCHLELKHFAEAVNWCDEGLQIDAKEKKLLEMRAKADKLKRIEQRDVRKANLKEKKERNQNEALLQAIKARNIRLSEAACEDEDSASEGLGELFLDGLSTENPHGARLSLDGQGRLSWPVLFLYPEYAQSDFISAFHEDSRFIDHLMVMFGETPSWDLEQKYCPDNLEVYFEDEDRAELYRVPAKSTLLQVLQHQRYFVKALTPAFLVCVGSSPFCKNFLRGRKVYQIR
inactive: [1] 0.002 | [2] 0.015 | [3] 0.005 | [4] 0.011 | [5] 0.03 | [6] -0.029 | [7] -0.033 | [8] 0.026 | [9] 0.029 | [10] 0 | [11] 0.004 | [12] 0.05 | [13] -0.004 | [14] 0.008 | [15] -0.024 | [16] 0.007 | [17] -0.089 | [18] -0.027 | [19] 0.033 | [20] 0.005

TUBB2A (UniProt Q13885)
Sequence of UniProt Q13885 (Q13885 whole entry, looked up): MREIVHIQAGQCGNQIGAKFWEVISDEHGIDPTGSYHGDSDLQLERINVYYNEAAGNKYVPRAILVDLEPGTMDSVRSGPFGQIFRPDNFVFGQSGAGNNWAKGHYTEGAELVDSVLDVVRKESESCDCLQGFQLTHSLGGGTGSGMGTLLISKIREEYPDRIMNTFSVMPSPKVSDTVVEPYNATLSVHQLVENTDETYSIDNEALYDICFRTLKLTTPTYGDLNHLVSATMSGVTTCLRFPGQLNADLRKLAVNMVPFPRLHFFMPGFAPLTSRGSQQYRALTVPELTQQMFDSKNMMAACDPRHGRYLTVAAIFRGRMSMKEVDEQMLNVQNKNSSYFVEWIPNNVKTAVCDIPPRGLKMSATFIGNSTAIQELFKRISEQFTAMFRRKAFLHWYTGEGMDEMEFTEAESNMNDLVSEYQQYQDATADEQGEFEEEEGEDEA
inactive: [1] 0.005 | [2] 0.014 | [3] 0.032 | [4] -0.005 | [5] 0.027 | [6] 0.02 | [7] 0.001 | [8] -0.011 | [9] 0.032 | [10] 0.001 | [11] -0.001 | [12] 0.016 | [13] -0.013 | [14] -0.007 | [15] -0.049 | [16] 0.003 | [17] -0.032 | [18] 0.002 | [19] 0.011 | [20] 0.017

TRMT2A (UniProt Q8IZ69)
Sequence of UniProt Q8IZ69 (Q8IZ69 whole entry, looked up): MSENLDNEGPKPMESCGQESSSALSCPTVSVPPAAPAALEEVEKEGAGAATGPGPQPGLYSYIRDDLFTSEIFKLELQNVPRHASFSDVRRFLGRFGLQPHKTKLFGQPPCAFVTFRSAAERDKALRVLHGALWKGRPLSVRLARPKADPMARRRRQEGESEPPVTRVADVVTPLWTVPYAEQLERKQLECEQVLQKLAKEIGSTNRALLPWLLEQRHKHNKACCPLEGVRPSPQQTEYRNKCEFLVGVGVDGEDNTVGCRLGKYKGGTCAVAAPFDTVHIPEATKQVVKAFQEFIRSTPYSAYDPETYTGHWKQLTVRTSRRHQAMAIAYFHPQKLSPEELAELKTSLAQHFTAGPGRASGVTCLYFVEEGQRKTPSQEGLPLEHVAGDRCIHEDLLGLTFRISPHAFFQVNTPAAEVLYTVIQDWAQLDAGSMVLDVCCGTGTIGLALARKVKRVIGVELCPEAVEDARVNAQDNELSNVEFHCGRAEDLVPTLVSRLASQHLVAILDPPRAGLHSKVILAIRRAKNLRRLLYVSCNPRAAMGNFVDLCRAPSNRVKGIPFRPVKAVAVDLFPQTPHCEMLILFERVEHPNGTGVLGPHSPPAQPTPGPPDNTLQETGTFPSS
inactive: [1] 0.002 | [2] 0.005 | [3] 0.026 | [4] -0.005 | [5] 0.001 | [6] 0.012 | [7] -0.007 | [8] -0.03 | [9] 0.035 | [10] 0.008 | [11] -0.028 | [12] 0.004 | [13] 0.016 | [14] -0.019 | [15] -0.045 | [16] 0.005 | [17] -0.016 | [18] 0.009 | [19] -0.007 | [20] 0.002

TMEM164 (UniProt Q5U3C3)
Sequence of UniProt Q5U3C3 (Q5U3C3 whole entry, looked up): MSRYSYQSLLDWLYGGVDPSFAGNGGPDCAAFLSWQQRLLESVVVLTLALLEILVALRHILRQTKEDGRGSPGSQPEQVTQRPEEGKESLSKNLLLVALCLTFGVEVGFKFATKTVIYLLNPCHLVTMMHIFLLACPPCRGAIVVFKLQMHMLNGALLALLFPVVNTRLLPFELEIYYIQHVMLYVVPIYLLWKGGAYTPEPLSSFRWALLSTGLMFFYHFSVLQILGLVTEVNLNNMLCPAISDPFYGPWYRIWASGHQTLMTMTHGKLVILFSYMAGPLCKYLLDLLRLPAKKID
inactive: [1] 0.053 | [2] -0.066 | [3] -0.171 | [4] -0.252 | [5] -0.035 | [6] -0.184 | [7] -0.153 | [8] 0.255 | [9] 0.027 | [10] -0.061 | [11] 0.179 | [12] 0.108 | [13] 0.039 | [14] 0.176 | [15] 0.08 | [16] -0.186 | [18] 0.262 | [19] 0.062 | [20] -0.084
active: [17] -0.827
